A selection: hits, their analogues and other compounds. The true share with any hit is near 1.7%.
BH1578 lux ind = quorum light induction in luxS cqsA deficient V. cholerae | hit rate 0.16% among 350,000 | V. cholerae BH1578 lux reporter, luminescence, 6 h | AID 588436 | activation, % at 18.7 µM; in the data active = activation mostly above about 9.7%, no sharp cut-off; inconclusive = no clear call, values can overlap the other calls; inactive = mostly below about 3.7%
Mtb hypoxia rep = Mtb hypoxia fluorescent reporter inhibition. hit rate 0.1% among 300,000. M. tuberculosis hypoxia-regulated fluorescent reporter, fluorescence. AID 1159583. fluorescence inhibition, % (test concentration not listed); in the data active = fluorescence inhibition mostly above about 23%, no sharp cut-off; inactive = mostly below about 17%
PfHsp40 rescue = rescue of PfHsp40-mediated yeast toxicity; AID 504582; growth rescue, % at 12.5 µM; hit rate 0.68% among 340,000; S. cerevisiae expressing PfHsp40, growth rescue, ATP luminescence; in the data active = growth rescue above about 28%, passing the limit was not always enough; inconclusive = no clear call, values can overlap the other calls;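 note: yeast W303a lacking pdr1 and pdr3 grown in galactose medium; growth measured after three days at 30 °C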
Sa RN4220 lethal = kills Staphylococcus aureus RN4220; S. aureus RN4220 growth, OD600, 16 h; inhibition, % (concentration not given with the values); hit rate 0.33% among 330,000; in the data active = inhibition above about 85%;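 note: plate controls were untreated cells for no effect and reference antibiotic for full effect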
CCHFV vOTU inh = CCHFV vOTU protease inhibition; inhibition, % at 11.5 µM; hit rate 0.55% among 370,000; Pep-AMC fluorescence; in the data active = inhibition above about 30%; note: 0% = vehicle wells with enzyme and 100% = no enzyme wells
Sa ugtP lethal = growth inhibition of S. aureus ugtP deletion strain. S. aureus RN4220 ugtP deletion, OD600 growth, 16 h. growth inhibition, % (concentration not given with the values). hit rate 0.54% among 330,000; in the data active = growth inhibition above about 68%;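 note: plate controls were untreated wells for no effect and antibiotic for full effect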
* = called active by the depositor; i = inactive; u = inconclusive; x = no result shown.

SMILES | BH1578 lux ind | Mtb hypoxia rep | PfHsp40 rescue | Sa RN4220 lethal | CCHFV vOTU inh | Sa ugtP lethal
Oc1ccc(CN2CCCc3ccccc32)c2cccnc12 | i | x | 38* | -4 | x | 1
Cc1nnc(NCc2ccccc2)c2ccccc12 | i | 81* | 0 | -5 | -12 | -2
CC(C)CC(=O)NC(=S)Nc1ccc(NC(=O)c2cccs2)cc1 | 0 | x | -1 | 3 | 1 | 83*
O=C(NN=C1CCS(=O)(=O)c2ccc(F)cc21)c1ccc(O)cc1 | x | 2 | x | 2 | x | 0
CCn1c(COc2ccc(C)cc2)nnc1SCC(=O)Nc1cc(OC)ccc1OC | 29* | 13 | 2 | 3 | 14 | -12
Oc1ccc(C=NN2CCN(Cc3ccccc3)CC2)cc1 | x | 2 | x | 1 | x | 11
C=CC[C@H](CC(=O)N(CCO)Cc1ccccc1)C(=O)NCCOC(=O)[C@H](CC=C)CC(=O)OC(C)(C)C | 1 | -7 | -1 | 2 | -1 | 2
COc1ccc(CC(=O)NN=C(C)CC(=O)NCc2ccco2)cc1OC | x | 3 | x | 1 | x | 3
O=[N+]([O-])c1cccc(-c2csc(NN=Cc3cccc(O)c3)n2)c1 | x | 0 | x | 85 | x | 94*
CCOC(=O)C1=C(N)N2C(=O)CSC2=C(C(=O)OC)C1 | 60* | 4 | -2 | -7 | -2 | -5
CCOC(=O)c1c(-c2ccccc2)oc2ccc(O)cc12 | 0 | 15 | 318* | 2 | -1 | 3
Oc1ccc(/C=N/Nc2ccnc3cc(Cl)ccc23)c(O)c1O | 0 | x | 22 | x | -8 | x
CN1CCN(c2ccc(NC(=S)NC(=O)c3cccc4ccccc34)cc2)CC1 | 0 | 4 | 1 | 4 | 4 | 95*
CCOC(=O)COc1ccccc1C=C1NC(=O)NC1=O | x | 8 | x | 5 | x | -5
CC(=O)NC(=Cc1ccc2c(c1)OCO2)C(=O)NCCCO | x | 5 | x | 5 | x | 4
COc1cccc(C2C(C(=O)c3cc4ccccc4o3)=C(O)C(=O)N2c2cc(C)on2)c1 (stereo not given) | 0 | -9 | 2 | 31 | 14 | 61
CCOC(=O)NN=Cc1ccc(F)cc1F | x | 8 | x | 5 | x | 2
Cc1cc(C)c2c(N=NN(C)C)[nH]nc2n1 | -1 | x | 68* | 17 | 19 | 21
N#C/C(=C\Nc1ccccc1O)c1nc2ccccc2o1 | 0 | 0 | 452* | 1 | 11 | 13
Cc1cccc(C(=O)Nc2ccc(C(=O)NN=Cc3ccco3)cc2)c1 | x | x | x | 2 | x | -6
NC(=NCCCCCCN=C(N)N=C(N)Nc1ccc(Cl)cc1)N=C(N)Nc1ccc(Cl)cc1 | x | x | x | 100* | x | 100*
O=C(/C=C/c1ccccc1)NC(=S)Nc1ccccc1 | -1 | 1 | 102* | -1 | 10 | 64
Cc1cc(C=NNc2ncnc(N)c2[N+](=O)[O-])c(C)n1-c1ccccc1 | x | 0 | x | -1 | x | 2
CNC(=O)c1sc(-c2ccccc2)nc1C | 1 | 19 | 93* | -9 | -5 | -3
COc1cc(/C=C/C(=O)OCC(=O)NC(=O)NC(C)(C)C)ccc1OCC#N | 0 | 14 | 83* | 2 | 11 | 7
SMILES | BH1578 lux ind | Mtb hypoxia rep | PfHsp40 rescue | Sa RN4220 lethal | CCHFV vOTU inh | Sa ugtP lethal
CC(C)C[C@@H]1CN=C(N)N1C[C@@H]1CCCN1C[C@@H](C(C)C)N1C[C@@H](Cc2ccccc2)N(CCc2ccc(Cl)c(Cl)c2)C1=N | i | 10 | 2 | 99* | -5 | 100*
C[C@@]12C(=O)Nc3ccc(Cl)cc3C(=O)N1[C@H]1c3ccccc3OC[C@@H]1[C@@H]2c1ccccc1 | -1 | x | 118* | x | x | x
O=C(NN=Cc1cc(Br)cs1)c1c[nH]c2ccccc12 | x | 3 | x | 6 | x | -14
Cc1[nH]n(-c2ccc(Br)cc2)c(=O)c1C=NNC(=O)c1ccccc1 | x | 3 | x | 94* | x | 97*
COc1ccc(C(=O)/C=C(\C)Nc2ccc(NC(C)=O)cc2)cc1 | i | -5 | -2 | 3 | -3 | 4
C(=N/N1CCN(c2ccccc2)CC1)/c1ccncc1 | i | x | 164* | x | 5 | x
CC1CCCN(C(=O)CSc2nnc(-c3cccs3)o2)C1 (stereo not given) | -5 | 51* | 0 | 5 | -9 | 6
CCOC(=O)C1C2COc3cc(OC)ccc3C2N2C(=O)c3cc(C)ccc3NC(=O)[C@@]12C (stereo not given in full) | x | -5 | x | -5 | x | -1
CC(=O)NC(c1ccccc1)c1cc([N+](=O)[O-])c2cccnc2c1O (stereo not given) | 1 | 4 | 2 | 34 | 25 | 33
CCCCCCn1cc(C(=O)O)c(=O)c2cc(F)c(N3CCN(C(=O)OCC)CC3)cc21 | 1 | 15 | 0 | 2 | 6 | 6
CCC(C)C(CNC(C)CNC)NCCC(c1ccccc1)c1ccccc1 (stereo not given) | x | 12 | x | -1 | x | 1
COc1cnn(-c2ccc(C)cc2)c(=O)c1SCc1ccccc1 | -1 | 7 | 1 | 3 | -3 | 2
O=c1c2ccccc2nc(/C=C/c2ccc([N+](=O)[O-])o2)n1-c1ccc(O)cc1 | 2 | 5 | -2 | 99* | 18 | 100*
NC(=O)CCn1c2ccccc2c2ccccc21 | -1 | 5 | 0 | 4 | 7 | 4
O=C(CSc1ccc(-c2ccccn2)nn1)NCc1ccccc1 | i | 15 | 270* | 3 | -8 | 2
CC=C1COC(C(=O)NCCCN2CCCC2=O)(C(F)(F)F)C=C1C=C(C)C (stereo not given) | x | 6 | x | 9 | x | 0
Cc1ccc(-c2csc3nc4cc(C(N)=O)ccc4c(=O)n23)cc1 | 1 | 9 | 0 | -2 | -5 | 5
Cc1cccc(NC(=O)NNC(=O)c2ccc3ccccc3c2O)c1 | i | 9 | 58* | -3 | -26 | -4
C=CCCC(Cc1ccc(F)cc1)C(=O)OCC1CCCN1C(=O)C(CC=C)CC(=O)N(CCO)Cc1ccccc1 (stereo not given) | x | 4 | x | 0 | x | 7
O=S(=O)(Nc1ccccc1C(F)(F)F)c1ccc(-c2ccccn2)s1 | -1 | 4 | 28* | 46 | 4 | -4
Fc1ccc(CON=CC2=C(Cl)c3ccccc3CC2)cc1 | x | x | x | 10 | x | 99*
Cc1nnc(NCc2ccncc2)c2ccccc12 | 0 | -20 | 0 | 3 | -20 | -6

Screening results (PubChem)
